A short description of assay [1]: qHTS assay to identify aromatase inhibitors - cell viability counter screen (AID 743084;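 also: cells stimulated with testosterone during compound exposure; nearly all actives have a fitted effect of over 55% in size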; also: potency is read from the fitted curve at half-maximal effect). (In general: Quantitative high-throughput screening tests each substance at several concentrations.)
The target in assay [2] is Aryl hydrocarbon receptor (Homo sapiens) (UniProt P35869). The assay can be described thus: qHTS assay to identify small molecule that activate the aryl hydrocarbon receptor (AhR) signaling pathway (AID 743085). Also: nearly all actives have a fitted effect of over 15% in size. Also: potency is read from the fitted curve at half-maximal effect.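 As to activation: HG2L7.5c1 human HepG2 liver cells with stably integrated DRE-driven firefly reporter; series mostly up to about 70 µM.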 The essentials: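 HepG2 cells (HG2L7.5c1) stably carrying a firefly luciferase reporter driven by 20 dioxin responsive elements were exposed to compound for 24 h at 37C after a 5 h settling period; luminescence rise (ONE-Glo) indicated activation.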
Sequence of Aryl hydrocarbon receptor (Homo sapiens) (P35869 whole entry, looked up): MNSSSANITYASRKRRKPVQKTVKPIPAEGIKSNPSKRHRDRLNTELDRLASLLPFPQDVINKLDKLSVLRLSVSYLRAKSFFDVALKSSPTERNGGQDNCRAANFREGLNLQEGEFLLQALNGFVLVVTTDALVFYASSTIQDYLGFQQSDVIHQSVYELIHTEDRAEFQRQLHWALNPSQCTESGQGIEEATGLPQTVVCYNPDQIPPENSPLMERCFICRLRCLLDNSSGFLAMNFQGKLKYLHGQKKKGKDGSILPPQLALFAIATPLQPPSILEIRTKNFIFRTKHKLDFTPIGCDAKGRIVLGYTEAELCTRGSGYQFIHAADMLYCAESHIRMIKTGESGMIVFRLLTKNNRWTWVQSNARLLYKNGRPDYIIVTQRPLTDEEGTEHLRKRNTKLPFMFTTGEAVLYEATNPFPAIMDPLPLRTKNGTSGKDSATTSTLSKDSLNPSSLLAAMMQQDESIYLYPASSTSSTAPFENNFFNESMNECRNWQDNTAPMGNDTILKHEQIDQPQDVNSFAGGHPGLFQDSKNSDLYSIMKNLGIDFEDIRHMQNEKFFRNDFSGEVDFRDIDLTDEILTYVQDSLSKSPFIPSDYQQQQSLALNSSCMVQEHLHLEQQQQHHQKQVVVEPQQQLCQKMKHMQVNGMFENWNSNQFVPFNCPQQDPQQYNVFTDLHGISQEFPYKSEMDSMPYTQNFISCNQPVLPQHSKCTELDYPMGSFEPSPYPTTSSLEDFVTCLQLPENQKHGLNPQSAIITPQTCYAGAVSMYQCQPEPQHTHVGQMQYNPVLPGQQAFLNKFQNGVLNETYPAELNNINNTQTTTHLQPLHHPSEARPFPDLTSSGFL

Assay [3] can be described thus: qHTS assay to identify small molecule that activate the aryl hydrocarbon receptor (AhR) signaling pathway - cell viability counter screen (AID 743086). Also: nearly all actives have a fitted effect of over 45% in size. Also: potency is read from the fitted curve at half-maximal effect. The gist of the method: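 Cytotoxicity counter screen: CellTiter-Fluor signal (30 min, 37 C) in 4000 HepG2 cells/well carrying the DRE-luciferase reporter, following 24 h compound exposure at 37 C.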
Assay [4] addresses Peroxisome proliferator-activated receptor gamma (Homo sapiens) (UniProt P37231). The assay can be described thus: qHTS assay to identify small molecule agonists of the peroxisome proliferator-activated receptor gamma (PPARg) signaling pathway (AID 743094; active = well fitted activation curve with a large enough effect in the signal ratio in the repeat runs, not every such curve was filed as active; the % refers to the signal ratio). The essentials:
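Following 5 h plating at 37C, PPARg-bla HEK293H cells receive compound or DMSO for 17 h; fluorescence intensity is recorded after LiveBLAzer B/G loading for 1 h at room temperature.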

Assay [5] has the same target. The assay can be described thus: qHTS assay to identify small molecule antagonists of the peroxisome proliferator-activated receptor gamma (PPARg) signaling pathway (AID 743191; calls by dose curve; also: series mostly up to about 63 µM; nearly all actives have a fitted effect of over 30% in size). The gist of the method: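 Beta-lactamase reporter under UAS control in HEK293H PPARg-bla cells; compound treatment 17 h at 37C. Read-out: fluorescence intensity after 1 h room-temperature incubation with LiveBLAzer B/G FRET substrate.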

The nature of assay [6]: qHTS assay to identify small molecule antagonists of the peroxisome proliferator-activated receptor gamma (PPARg) signaling pathway - cell viability counter screen (AID 743194). Also: nearly all actives have a fitted effect of over 55% in size. Particulars: Potency: co-treated with 50 nM rosiglitazone. The essentials: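 Viability was measured as CellTiter-Glo luminescence in GeneBLAzer PPARg UAS-bla HEK293H cells. These cells had been exposed 17 h at 37 C to compounds together with rosiglitazone at 50 nM final, with the beta-lactamase readout taken in the same wells.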

A short description of assay [7]: qHTS assay for small molecule agonists of the antioxidant response element (ARE) signaling pathway (AID 743202; active = well fitted activation curve with a large enough effect in the signal ratio in the repeat runs, not every such curve was filed as active; the % refers to the signal ratio). The essentials:
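Quantitative high-throughput format in HepG2 cells bearing an integrated ARE-beta-lactamase reporter. Compound exposure lasted 16 h at 37 C, and fluorescence was read 2 h after adding LiveBLAzer B/G substrate at room temperature.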

Assay [8] in a line: qHTS assay for small molecule agonists of the antioxidant response element (ARE) signaling pathway - cell viability counter screen (AID 743203; calls by dose curve; also: nearly all actives have a fitted effect of over 55% in size). The gist of the method:
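Compounds in DMSO were pinned onto ARE-bla HepG2 cells plated 5 hrs earlier at 2,000 cells/well. Sixteen hours later at 37C/5% CO2, CellTiter-Glo was added and luminescence measured after 30 min at room temperature.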

A short description of assay [9]: qHTS assay for small molecule activators of the heat shock response signaling pathway - cell viability counter screen (AID 743209). Also: nearly all actives have a fitted effect of over 50% in size. The essentials:
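Counter screen for cytotoxicity in HeLa HSE-bla reporter cells. Treatment was 5 h at 37 C; viability was detected by luminescent ATP assay (CellTiter-Glo) in the same wells as the beta-lactamase read.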

Assay [10] can be described thus: qHTS assay for small molecule activators of the heat shock response signaling pathway (AID 743210; active = well fitted activation curve with a large enough effect in the signal ratio in the repeat runs, with a control signal flat, not every such curve was filed as active; the % refers to the signal ratio;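 also: HeLa cells with beta-lactamase reporter driven by heat shock elements; series mostly up to about 63 µM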). The essentials: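 HeLa HSE-bla cells, overnight plating; cpd in DMSO 5 h, 37 C; LiveBLAzer B/G FRET substrate 2.5 h RT; fluorescence intensity read.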

“And” between values parts separate entries of the source, which are not always exact repeats. Identical values can stand only once. Records with an inconclusive call do not appear. More than one record can exist for a structure, and the calls need not agree. The source made the active and inactive calls. Unless noted, calls follow the shape of the dose curve; as a rule, active = well fitted curve in the direction sought with a large enough effect in the repeat runs; inconclusive = weak or mixed curves; inactive = no such curve, though single readings can be large; an effect the other way counts as inactive or inconclusive.

Sequence of Peroxisome proliferator-activated receptor gamma (Homo sapiens) (P37231 whole entry, looked up): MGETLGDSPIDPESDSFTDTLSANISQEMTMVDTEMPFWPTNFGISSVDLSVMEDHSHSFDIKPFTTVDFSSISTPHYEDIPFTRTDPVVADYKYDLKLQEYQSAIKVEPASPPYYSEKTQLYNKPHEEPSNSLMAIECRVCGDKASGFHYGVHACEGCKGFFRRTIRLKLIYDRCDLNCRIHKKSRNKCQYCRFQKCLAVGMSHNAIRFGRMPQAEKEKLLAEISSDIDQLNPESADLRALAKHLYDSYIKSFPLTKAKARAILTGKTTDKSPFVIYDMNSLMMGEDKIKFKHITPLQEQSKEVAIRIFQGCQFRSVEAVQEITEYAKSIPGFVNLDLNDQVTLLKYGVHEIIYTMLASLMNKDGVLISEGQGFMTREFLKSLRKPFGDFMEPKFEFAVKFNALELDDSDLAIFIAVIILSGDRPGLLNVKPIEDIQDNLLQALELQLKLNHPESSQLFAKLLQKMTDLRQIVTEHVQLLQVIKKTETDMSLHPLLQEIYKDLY

Consider `CC(C)(C)N(NC(=O)c1ccc(Cl)cc1)C(=O)c1ccccc1`, for which the Potency is 7.65 µM (active) in [1] and 17.1 µM (active) in [3]. The Potency entry in assay [2], in assay [4], in [5], in [6], in [7] and in assay [8] was “inactive” in each case. In addition, the Potency result in assay [9] and in assay [10] was “inactive” each time.

As to `C1CCNCC1`, the Potency entry in [1], in [2], in [3], in assay [4], in assay [5] and in [6] was “inactive” each time. The Potency entry in assay [7], in [8] and in [9] was “inactive” in each case.

In the case of `CCN(C(C)=O)c1cccc(-c2ccnc3c(C#N)cnn23)c1`, the Potency result in [1], in assay [2], in assay [3], in assay [4], in [5] and in assay [6] was “inactive” in each case. Further, the Potency entry in assay [7], in assay [8], in assay [9] and in [10] was “inactive” each time.

In the case of `Cc1ccccc1`, the Potency entry in assay [1], in assay [2], in assay [3], in assay [4], in [5] and in assay [6] was “inactive” throughout. Further, the Potency result in [7], in [8] and in [9] was “inactive” each time.

Take `C[N+](C)(C)CC1CO1` (configuration not stated): the Potency result in assay [1], in assay [2], in [3], in assay [4], in assay [5] and in assay [6] was “inactive” throughout. The Potency result in assay [7], in [8] and in assay [9] was “inactive” in each case.

As to `OCC1CO1` (configuration not stated), the Potency entry in assay [1], in [2], in assay [3], in assay [4], in [5] and in assay [6] was “inactive” throughout. In addition, the Potency result in [7], in [8] and in assay [9] was “inactive” in each case.

Consider `CCOC(=O)c1cncn1C(C)c1ccccc1` (configuration not stated), for which the Potency result in assay [1], in assay [2], in assay [3], in [4], in assay [5] and in assay [6] was “inactive” in each case. For the same compound, the Potency result in [7], in assay [8], in assay [9] and in [10] was “inactive” each time.

On to `CN1CC[C@]23c4c5ccc(O)c4O[C@H]2[C@@H](O)C=C[C@H]3[C@H]1C5`, for which the Potency result in assay [1], in assay [2], in assay [3], in assay [4], in assay [5] and in assay [6] was “inactive” each time. The Potency entry in assay [7], in assay [8] and in assay [9] was “inactive” each time.

For the compound `CC(C)[C@@H](C(=O)O[C@@H](C#N)c1cccc(Oc2ccccc2)c1)c1ccc(Cl)cc1`, the Potency entry in assay [1], in assay [2], in assay [3], in assay [4], in [5] and in assay [6] was “inactive” each time. In addition, the Potency result in [7], in assay [8] and in assay [9] was “inactive” each time.

Turning to `CCOP(=S)(OCC)Oc1ccc(S(C)=O)cc1` (configuration not stated), the Potency entry in assay [1], in [3], in [4], in [5], in assay [6] and in assay [7] was “inactive” each time. Also, the Potency result in [8] and in assay [9] was “inactive” each time. For the same compound, in assay [2], the Potency is 10.9 µM (active).

Take `O=CC=O`: the Potency entry in [1], in [2], in assay [3], in [4], in [5] and in assay [6] was “inactive” each time. In addition, the Potency entry in assay [7], in assay [8] and in [9] was “inactive” in each case.

On to `CCCCCBr`, for which the Potency result in assay [1], in assay [2], in [3], in assay [4], in assay [5] and in [6] was “inactive” throughout. The Potency result in assay [7], in assay [8], in [9] and in assay [10] was “inactive” each time.

Regarding `COC1CC(=C(c2cccs2)c2cccs2)C[N+](C)(C)C1` (configuration not stated), the Potency result in assay [1], in assay [2], in assay [3], in assay [4], in [5] and in assay [6] was “inactive” each time. The Potency entry in assay [7], in [8], in [9] and in [10] was “inactive” in each case.

Take `O=C(NCNC(=O)NC1C(=O)NC(=O)N1CO)NC1C(=O)NC(=O)N1CO` (configuration not stated): the Potency entry in [1], in assay [2], in [3], in assay [4], in [5] and in assay [6] was “inactive” each time. Moreover, the Potency entry in [7], in assay [8] and in [9] was “inactive” throughout.

Consider `C[Si](Cn1cncn1)(c1ccc(F)cc1)c1ccc(F)cc1`, for which the Potency in assay [1] is 63.1 µM (active) and inactive; in [3], 28.2 µM (active). In addition, the Potency entry in assay [2], in assay [4], in [5], in assay [6], in assay [7] and in assay [8] was “inactive” each time. For the same compound, the Potency entry in assay [9] was “inactive”.

Turning to `CCCCC(CC)COC(=O)c1c(Br)c(Br)c(Br)c(Br)c1C(=O)OCC(CC)CCCC` (configuration not stated), the Potency result in assay [1], in [2], in assay [3], in [4], in [5] and in [6] was “inactive” in each case. Further, the Potency result in assay [7], in assay [8], in assay [9] and in assay [10] was “inactive” throughout.

As to `O=C(N[C@H]1CN2CCC1CC2)c1ccc2c(c1)OCCO2`, the Potency result in assay [1], in assay [2], in [3], in assay [4], in [5] and in assay [6] was “inactive” throughout. In addition, the Potency result in assay [7], in [8], in assay [9] and in assay [10] was “inactive” each time.

For `Clc1ccc2ccccc2c1`, the Potency entry in assay [1], in [2], in [3], in assay [4], in [5] and in assay [6] was “inactive” in each case. Moreover, the Potency entry in [7], in assay [8], in assay [9] and in assay [10] was “inactive” throughout.

For the compound `CCCCC(CC)CO[N+](=O)[O-]` (configuration not stated), the Potency result in assay [1], in [2], in assay [3], in assay [4], in assay [5] and in assay [6] was “inactive” in each case. Besides, the Potency result in [8], in assay [9] and in assay [10] was “inactive” each time.

As to `CCC1(C2=NCCN2)Cc2ccccc2O1` (configuration not stated), the Potency entry in assay [1], in [2], in assay [3], in assay [4], in assay [5] and in assay [6] was “inactive” throughout. The Potency result in assay [7], in assay [8], in assay [9] and in assay [10] was “inactive” in each case.

Consider `Cc1nc(N(C)C)nc(OC(=O)N(C)C)c1C`, for which the Potency result in [1], in [2], in [3], in [4], in [5] and in assay [6] was “inactive” each time. The Potency result in [8], in assay [9] and in assay [10] was “inactive” each time.

As for `Nc1cccc2ccccc12`, the Potency result in assay [1], in assay [3], in [4], in [5], in [6] and in assay [7] was “inactive” throughout. For the same compound, the Potency result in assay [8], in assay [9] and in assay [10] was “inactive” throughout. In addition, the Potency in assay [2] was 27.5 µM (active) and 27.3 µM (active).

Take `COC1=CC(=O)O[C@@H](/C=C/c2ccc3c(c2)OCO3)C1`: the Potency result in assay [1], in [3], in assay [4], in assay [5], in [6] and in assay [8] was “inactive” each time. Further, the Potency entry in assay [9] and in assay [10] was “inactive” each time. In addition, the Potency in assay [2] was 0.414 µM (active).

For the compound `C=CCOCC1CO1` (configuration not stated), the Potency entry in assay [1], in assay [2], in assay [3], in assay [4], in [5] and in assay [6] was “inactive” each time. Moreover, the Potency entry in [7], in assay [8], in assay [9] and in [10] was “inactive” throughout.

Source of the values: PubChem BioAssay (Tox21).
